Experimental data reported in PubChem BioAssay (NCI).
This is part of a sample that, as a whole, favours compounds with a hit. Of some 83,000 tested, about 20% had one in any assay.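 Growth was measured after 48 h exposure to one concentration of compound in 96-well plates. Values under 10 count as active.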 Values without a mark were called inactive. Calls of active or inactive are those of the source.

test system: NCI-H460 lung; test: NCI-60 one-dose screen, 48 h (100 = growth as untreated, 0 = no growth, -100 = all killed); settings: 10 µM unless noted

SMILES	growth
CC(C)C1=NOC(=O)C1=Cc1cn(-c2ccccc2)nc1-c1ccccc1	85.2%
CCN(CC)CCCNCc1cc(-c2ccccc2)nc2ccccc12	105%
CCOC(=O)CCC[P+](c1ccccc1)(c1ccccc1)c1ccccc1	82.2%
Cc1cccc(C[C@H](NC(=O)Nc2ccc(Cl)cc2F)C(=O)N[C@@H]2C(=O)N3C[C@H](O)C[C@H]3C(=O)N3CCN(C)C[C@H]3C(=O)N[C@@H](C)C(=O)N3C[C@H](C)C[C@H]3C(=O)O[C@H]2C)c1	27.7%
COc1cc(C)cc2oc3oc(=O)c(C(=O)c4cc5cc(Br)ccc5o4)cc3c(=O)c12	107%
COc1ccc(CC(C#N)c2ccc(Cl)cc2)cc1 (stereo not drawn)	83.7%
Clc1ccc(/C=N/Nc2nc3ccccc3s2)c(Cl)c1	41.8%
Nc1nc(SCc2cccc([N+](=O)[O-])c2)c2[nH]cnc2n1	108%
COC(=O)[C@]12CCC(C)(C)C[C@H]1C1=CC[C@@H]3[C@@]4(C)C/C(=C/c5cccnc5)C(=O)C(C)(C)[C@@H]4CC[C@@]3(C)[C@]1(C)CC2	-39.3% [100 µM] (active)
Cn1cc(-c2nnc(-c3cn(C)c4ncccc34)o2)c2ccccc21	23.7%
Cc1ccc(C2=C/C(=C/c3ccc(Br)cc3)C(=O)N2CCc2ccc(S(N)(=O)=O)cc2)cc1	100%
COc1ccc2nc3cc(Cl)ccc3c(Nc3ccc(O)cc3)c2c1	23.1%
CCCCN(CC)CC(CC)Nc1cc(OC)cc2cccnc12 (stereo not drawn)	110%
